# Compounds with a hit are over-represented: about 10% of the library has one in this group of screens.
# Sfp PPTase inh – qHTS Assay for Inhibitors of Bacillus subtilis Sfp phosphopantetheinyl transferase (PPTase); 4'-phosphopantetheinyl transferase ffp (Bacillus subtilis), Q9F4F7; Biochemical Sfp PPTase activity, qHTS; 310,000 tested, 3.5% active; Potency, µM, for the others: largest response in the series, negative = inhibition, most hits filed as inhibitors;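 also: the enzyme is Sfp with the accession as filed and its product quenches rhodamine fluorescence; potency is read from the fitted curve at half-maximal effect; 0% = enzyme reaction without inhibitor and -100% = no enzyme wells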
#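 Fluorescence-quenching assay with 15 nM Sfp, 5 uM rhodamine-CoA and 12.5 uM BHQ-2-labelled ybbR peptide in pH 7.6 Hepes/MgCl2 buffer. Enzyme was pre-incubated with compound for 15 min at room temperature. Rate was taken from the 30-min fluorescence change (525/598 nm).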
# G9a block – qHTS Assay for Inhibitors of Histone Lysine Methyltransferase G9a. G9a H3K9 monomethylation, AlphaScreen, 2 h. Potency, µM (top dose mostly 102 µM), for the others: at the highest dose activity, negative = inhibition, most hits filed as inhibitors. 350,000 tested, 8.8% active; also: potency is read from the fitted curve at half-maximal effect; nearly all actives have a fitted effect of over 75% in size
# Target sequence (Q96KQ7 913-1193 limits assumed): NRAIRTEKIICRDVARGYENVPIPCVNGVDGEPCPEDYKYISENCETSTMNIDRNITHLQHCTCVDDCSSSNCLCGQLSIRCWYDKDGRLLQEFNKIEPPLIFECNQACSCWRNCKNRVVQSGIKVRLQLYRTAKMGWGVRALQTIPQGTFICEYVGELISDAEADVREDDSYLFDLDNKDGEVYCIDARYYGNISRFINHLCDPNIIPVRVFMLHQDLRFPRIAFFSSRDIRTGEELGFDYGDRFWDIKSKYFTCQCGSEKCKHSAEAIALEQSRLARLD
#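 Methyltransferase reactions run at room temperature for 2 h (20 nM enzyme, 500 nM biotin-H3K9 peptide, 20 uM SAM) after a 15 min compound preincubation; product detected by AlphaScreen beads and anti-H3K9me1 antibody.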
# VDR inhibitor – Inhibitors of the vitamin D receptor (VDR): qHTS. Vitamin D3 receptor (Homo sapiens), P11473. VDR-SRC2-3 peptide fluorescence polarization, 2 h. Potency, µM, for inactives: max response, negative = inhibition, most hits filed as inhibitors. 400,000 tested, 0.93% active. AID 504847, 2011; also: potency is read from the fitted curve at half-maximal effect
# Target sequence (P11473 whole entry, looked up): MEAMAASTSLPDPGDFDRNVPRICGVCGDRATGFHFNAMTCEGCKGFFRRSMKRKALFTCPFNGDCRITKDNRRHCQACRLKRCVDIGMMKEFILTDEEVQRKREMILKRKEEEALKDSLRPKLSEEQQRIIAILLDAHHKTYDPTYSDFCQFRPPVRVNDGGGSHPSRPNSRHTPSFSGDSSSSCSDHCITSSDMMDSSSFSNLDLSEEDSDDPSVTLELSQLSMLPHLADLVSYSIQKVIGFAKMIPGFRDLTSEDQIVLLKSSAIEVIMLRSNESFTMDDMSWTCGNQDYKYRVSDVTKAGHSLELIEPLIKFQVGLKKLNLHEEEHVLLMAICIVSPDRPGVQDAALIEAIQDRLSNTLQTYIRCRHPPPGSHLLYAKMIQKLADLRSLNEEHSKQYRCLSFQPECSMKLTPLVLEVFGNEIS
#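 The screen uses fluorescence polarization to detect compounds that interfere with recruitment of the SRC2-3 coactivator peptide to VDR; plates are read after 2 h at room temperature.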
# CCT chaperon mod – High-Throughput Screening for Modulators of Cytosolic Chaperonin Activity; purified chaperonin ATPase assay, HTRF ADP detection, 30 min; activity change, % (test concentration not listed), hits read low; 360,000 tested, 0.3% active; in the data active = activity change below about -30%
#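 TRiC (40 or 20 nM final, by batch activity) in 30 mM Tris pH 7.4, 100 mM KCl, 5 mM MgCl2, 1 mM DTT was treated with compound at 76 uM single dose, then 10 uM ATP, 30 min at 37 °C. ADP was read by HTRF Transcreener.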
# PLK1 PBD block – qHTS for Inhibitors of PLK1-PDB (polo-like kinase 1 - polo-box domain): Primary Screen. 360,000 tested, 2.8% active. Plk1 PBD binding of FITC phosphopeptide, fluorescence polarization. Potency, µM, for inactives: max response, negative = inhibition, most hits filed as inhibitors; also: potency is read from the fitted curve at half-maximal effect; series mostly up to about 57 µM; nearly all actives have a fitted effect of over 65% in size
# Mm-Cpn inhibitor – Inhibitors of TCP-1 ring complex (TRiC) of Methanococcus maripaludis (MmCpn): qHTS; purified Mm-Cpn ATPase, ADP Transcreener TR-FRET; 330,000 tested, 0.031% active; AID 504842, 2011; Potency, µM (doses to about 76.9 µM), for inactives: at the highest dose activity, negative = inhibition, usual class: inhibitors; also: potency is read from the fitted curve at half-maximal effect; nearly all actives have a fitted effect of over 80% in size
#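 25 nM Mm-CPN + cpd, 10 min 37°C; + 10 uM ATP, 30 min 37°C; buffer 30 mM Tris pH 7.4, 100 mM KCl, 5 mM MgCl2, 1 mM DTT; Transcreener ADP HTRF detection 30 min RT.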
# * = called active by the depositor; ? = inconclusive; nt = no result shown; [ ] = another dose, or the depositor's remark. Unless noted, calls follow the shape of the dose curve; as a rule, active = well fitted curve in the direction sought with a large enough effect; inconclusive = small, poorly fitted or top-dose-only effect, or another doubt; inactive = no such curve, though single readings can be large; an effect the other way counts as inactive or inconclusive. Unless noted, % is scaled to controls: 0 for no effect and ±100 for the full control effect.
SMILES,Sfp PPTase inh,G9a block,VDR inhibitor,CCT chaperon mod,PLK1 PBD block,Mm-Cpn inhibitor
CC(/C=C1\SC(=S)N(NC(=O)c2ccncc2)C1=O)=C\c1ccccc1,44.7µM*,?,?,-1.4,-23.2%,-4.0%
N[C@H](C(=O)O)c1nn[nH]n1,89.1µM*,nt,0.8%,nt,nt,nt
CCc1ccc(CNCc2c(C(=O)O)c(C)n(Cc3c(F)cccc3Cl)c2C)cc1,nt,-28.7%[59 µM],15.0%,nt,nt,nt
CCCCCC(=O)c1c(O)cc(OC)c(Cl)c1O,2.8%,nt,2.8%,nt,nt,nt
Cc1nc2sc(C(c3ccco3)N3CCN(c4cccc(Cl)c4)CC3)c(O)n2n1 (stereo unspecified),1.6%,12.6µM*,4.8%,-8.0,-8.8%,-8.2%
Cc1ccc(Cn2cc(S(=O)(=O)c3cccc(Cl)c3)c(=O)c3cc(F)c(N4CCCCC4)cc32)cc1,nt,7.7%[59 µM],16.8%,nt,nt,nt
CCOc1ccc(CN(CCc2ccc3c(c2)OCO3)Cc2cc(OC)c(OC)cc2OC)cc1,nt,2.82µM*,-16.9%,nt,nt,nt
Cc1ccc(NC(=O)c2ccc3nc(N4CCOCC4)sc3c2)c(Cl)c1,50.1µM*,nt,6.2%,-0.6,?,1.3%
O=C(c1ccc(Cn2cc(Cl)c([N+](=O)[O-])n2)cc1)N1CCN(Cc2ccccc2)CC1,8.2%,50.1µM*,-9.4%,1.0,-12.2%,-1.8%
CSc1nc(Cl)c(Cc2ccc(OC(C)C)cc2)c(N(C)C)n1,0.4%,101.0%,-5.4%,-1.2,3.9%,1.6%
CN1CCc2c(sc(NC(=O)c3cc4cc([N+](=O)[O-])ccc4s3)c2C(N)=O)C1,-7.5%,25.1µM*,nt,nt,nt,-3.1%
CCOC(=O)C1CCCN(Cc2cccs2)C1 (stereo unspecified),?,?,-1.5%,-1.1,-3.2%,-0.6%
CCOC(=O)c1c(C)[nH]c(C)c1S(=O)(=O)NCC(=O)Nc1ccc(CC)cc1,nt,1.7%[59 µM],20.0%,nt,nt,nt
O=C(O)CC1c2ccccc2CCN1C(=O)Nc1cc(Cl)ccc1Cl (stereo unspecified),nt,-7.5%[12.7 µM],-2.0%,nt,nt,nt
CCN=C1SC(C(=O)Nc2cccc(C)c2)CC(=O)N1CC (stereo unspecified),3.1%,11.4%[12.7 µM],-15.2%,1.9,?,-0.3%
O=C(NC1CCSC1=O)c1ccc(Oc2cccc(C(F)(F)F)c2)nc1 (stereo unspecified),16.1%,-0.1%[59 µM],-7.2%,1.7,21.2µM*,1.7%
COc1cc(CN2CCNC(=O)C2CC(=O)N(C)CCC2CCOCC2)cc(OC)c1 (stereo unspecified),8.7%,-2.0%[0.501 µM],?,-0.7,26.7µM*,-3.8%
CCOC(=O)c1sc(=S)n(-c2ccccc2OC)c1N,-63.1%,?,-28.6%,-0.9,21.2µM*,0.1%
COc1ccc(OC)c(C2CC(c3c(-c4ccccc4)c4cc(Cl)ccc4[nH]c3=O)=NN2S(C)(=O)=O)c1 (stereo unspecified),44.7µM*,12.4%[59 µM],7.4%,-10.8,11.8%,0.9%
O=C(CNCC1CCCO1)Nc1ccccc1N1CCCCCC1 (stereo unspecified),-8.6%,44.7µM*,4.0%,0.9,?,0.4%
Cc1nc(Nc2ccccc2)sc1C,?,12.6µM*,2.0%,-0.5,-6.8%,-0.7%
Cc1cccc(C(=O)NC(=S)Nc2ccccc2C(=O)O)c1,?,44.7µM*,-10.8%,-0.5,?,1.6%
Cc1ccc(C(=O)CSC2=C(C#N)C(c3ccco3)CC(=O)N2)c(C)c1 (stereo unspecified),50.1µM*,?,-8.1%,-0.4,-22.3%,-1.2%
COc1ccc2ccccc2c1-c1sc(Nc2ccccc2)n[n+]1-c1ccc(F)cc1,-15.7%,50.1µM*,-18.5%,-1.2,-12.1%,1.4%
Clc1ccccc1-c1nnn(Cc2ccc(-c3nn[nH]n3)cc2)n1,9.5%,-30.7%[59 µM],-22.3%,0.4,26.7µM*,0.6%
SMILES,Sfp PPTase inh,G9a block,VDR inhibitor,CCT chaperon mod,PLK1 PBD block,Mm-Cpn inhibitor
COc1ccccc1Nc1nc(-c2sc(NC(=O)c3cccc(Cl)c3)nc2C)cs1,-6.0%,31.6µM*,nt,nt,nt,?
O=C(NNc1ncnc2c1cnn2-c1ccccc1)c1cccc(Cl)c1,nt,?,3.6%,nt,nt,nt
Cc1cccc(-n2c(Cn3nc(C)c([N+](=O)[O-])c3C)n[nH]c2=S)c1,-6.8%,?,22.8%,2.1,-21.8%,2.0%
CCCOc1ccc(C2C(=O)N(C3CCC(C)CC3)CC(=O)N2Cc2cccc(OC)c2)cc1OC (stereo unspecified),nt,5.5%[59 µM],6.4%,nt,nt,nt
COC(=O)c1ccccc1NC(=O)c1cc(-c2ccc(Cl)cc2)on1,nt,3.1%[59 µM],-7.1%,nt,nt,nt
Cc1cccc(-n2ccnc2SCC(=O)Nc2nccs2)c1C,18.3%,?,-17.3%,0.9,26.7µM*,1.7%
COc1cc(/C=C/C(=O)c2ccc(NS(=O)(=O)c3ccc(C)cc3)cc2)ccc1OC(F)F,4.1%,-7.2%[59 µM],-24.7%,-13.7,-10.1%,-4.0%
CCOc1ccc(C(=O)NCC(=O)OCC(=O)c2ccc3c(c2)-c2ccccc2C3)cc1,7.6%,70.8µM*,-7.8%,-5.2,-8.5%,?
CCCCCCC1=Cc2cc(OC)c(OC)cc2C(CC(=O)/C=C/OC)O1 (stereo unspecified),-2.7%,nt,nt,nt,nt,nt
Cc1nn(-c2ccccc2)cc1C(c1c(N)[nH]c(=S)[nH]c1=O)c1c(N)[nH]c(=S)[nH]c1=O,22.4µM*,31.6µM*,10.4%,-2.0,-23.7%,3.5%
CCOc1cc(/C=C2\SC(=S)N(NS(=O)(=O)c3ccc(C)cc3)C2=O)ccc1O,nt,nt,-16.0%,-0.2,-1.2%,nt
CCCc1cc(-c2nc(-c3ccc(Br)cc3)cs2)ccn1,?,20.1%[59 µM],-11.8%,-0.8,1.7%,-8.3%
COc1ccccc1NC(=S)N(Cc1ccc(C)cc1)Cc1ccccn1,44.7µM*,6.6%[59 µM],-2.5%,1.1,0.6%,0.8%
CC(C)CCNC(=O)c1ccc2nc(Cc3ccccc3)oc2c1,nt,-2.5%[59 µM],9.2%,nt,nt,nt
CC(=O)c1cccc(OCC(O)CN2CCN(C(=O)c3ccco3)CC2)c1 (stereo unspecified),-11.3%,?,-2.4%,1.5,1.7%,-0.5%
C/C(=N/OC(=O)c1ccc(C)cc1)c1ccc(N2C(=O)C3CCCCC3C2=O)cc1 (stereo unspecified),-8.2%,-26.7%,?,0.4,29.9µM*,-0.9%
O=C(CCS(=O)(=O)c1ccccc1)NC1CCCCC1,0.4%,25.5%[59 µM],0.2%,0.6,-0.6%,4.3%
